Test results published in PubChem BioAssay (NCI).
This is part of a sample that, as a whole, favours compounds with a hit. Of some 79,000 tested, about 15% had one in any assay. The source made the active and inactive calls. Cut-off read from the data, not from the text of the source: active = growth inhibition above about 70%; inactive = the rest.

Tests used:
[1] = NCI Yeast Anticancer Drug Screen. Data for the rad50 strain (AID 155);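 note: 0% = growth of vehicle-only cultures of the same strain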; conditions: S. cerevisiae rad50 strain growth inhibition; at 50.0 µM; hits give high values
How it was run: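 DNA repair mutant yeast, compound exposure, growth read-out; inhibition is taken relative to vehicle.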

[2] = NCI Yeast Anticancer Drug Screen. Data for the mec2-1 strain (AID 157); conditions: S. cerevisiae mec2-1 strain, at 50.0 µM, hits give high values
How it was run: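 Test agents were screened against the mec2-1 yeast strain, with defined DNA repair or cell cycle alteration. Growth was scored as inhibition against vehicle-only controls.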

[3] = NCI Yeast Anticancer Drug Screen. Data for the sgs1 mgt1 strain (AID 161);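 note: 0% = growth of cultures given vehicle only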; conditions: S. cerevisiae sgs1 mgt1 strain, at 50.0 µM, hits give high values
How it was run: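 Genetically altered yeast, compound exposure, growth inhibition relative to vehicle.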

[4] = NCI Yeast Anticancer Drug Screen. Data for the cln2 rad14 strain (AID 165);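 note: 0% = growth equal to vehicle treated cultures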; conditions: S. cerevisiae cln2 rad14 strain, at 50.0 µM, hits give high values
How it was run: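 Growth of compound-exposed yeast (cln2 rad14 genotype) measured and expressed as inhibition relative to vehicle.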

[5] = NCI Yeast Anticancer Drug Screen. Data for the bub3 strain (AID 167); conditions: S. cerevisiae bub3 mutant strain, at 50.0 µM, hits give high values
How it was run: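 In this screen, a yeast mutant lacking normal mitotic checkpoint function is challenged with compound. Relative growth versus vehicle gives the inhibition value.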

[6] = NCI Yeast Anticancer Drug Screen. Data for the mlh1 rad18 strain (AID 175); conditions: S. cerevisiae mlh1 rad18 strain growth inhibition; at 50.0 µM; hits give high values
How it was run: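 In this whole-cell yeast screen, a strain with altered DNA damage repair is challenged with compound, and its growth is measured against matched vehicle-treated controls.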

Measured: growth inhibition

CNCC(C)c1ccccc1OC (centres undefined)
inactive: [1] -9.6% | [2] -6.7% | [3] 2% | [4] 26.4% | [5] 13.3% | [6] -5.9%

O=S(=O)(N=S(CCCl)CCCl)c1ccccc1
inactive: [1] 8.3% | [2] 11.3% | [3] 24.3% | [4] -7.95% | [5] 21.4% | [6] 21.4%

CC(=O)OC1CC2(O)C(CCC3(C)C(c4ccc(=O)oc4)CCC32O)C2(C)CCC(O)C=C12 (centres undefined)
inactive: [1] 7.25% | [2] -11.4% | [3] -1.75% | [4] -1.75% | [5] -3.4% | [6] 14.8%

[CH3][Sb]1([Cl])[CH2]CCC[CH2]1
inactive: [1] 0.5% | [2] 32.9% | [3] 11.1% | [4] -6.1% | [5] 32% | [6] 36.2%

Nc1ccc2c(c1)Oc1ccc(N)cc1O2
inactive: [1] -22.8% | [2] 1.2% | [3] 0.7% | [4] 15.1% | [5] -6.2% | [6] 5.15%

C[N+]1=C(c2cccnc2/C=N/O)OCC1(C)C
inactive: [1] 1.3% | [2] -19.4% | [3] -13.7% | [4] -5.1% | [5] -24.4% | [6] -33.1%

C[As+](c1ccccc1)(c1ccccc1)c1cccc2ccccc12
inactive: [1] 10.2% | [2] 38.9% | [3] 21.2% | [4] -10.1% | [5] 26.1% | [6] 34.3%

CCN1C(=O)CC(=O)N(CC)C1=S
inactive: [1] 24.4% | [2] -12.4% | [3] -8.55% | [4] 12.2% | [5] 8.45% | [6] 21.2%

COc1ccccc1CCN
inactive: [1] -23.6% | [2] -5.9% | [3] -14.1% | [4] -14.3% | [5] -21.2% | [6] -29.3%

CCOP(=O)(OCC)/C(C#N)=C/c1ccc(OC)cc1
inactive: [1] 2.9% | [2] -1.8% | [3] -11.4% | [4] 11.7% | [5] 11.1% | [6] -1.05%

[O-][Cl+3]([O-])([O-])[O-].[O]=[Ru]=[O].c1ccc(-c2ccccn2)nc1.c1ccc(-c2ccccn2)nc1
inactive: [1] 21.9% | [2] 20.9% | [3] 22.4% | [4] 14.2% | [5] 13.7% | [6] 27.4%

NC(Cc1ccc2c(c1)OCO2)c1ccccc1 (centres undefined)
inactive: [1] -0.1% | [2] 9.05% | [3] 3.25% | [4] -27.3% | [5] 0.45% | [6] 4.45%

C1CCN2COCC2C1 (centres undefined)
inactive: [1] -16.2% | [2] -16.9% | [3] -38.5% | [4] 0.7% | [5] -17.2% | [6] 22.4%

N#CC(C#N)=Cc1ccccc1C(=O)O
inactive: [1] 14.9% | [2] 11.3% | [3] -12.3% | [4] 14.7% | [5] 7.15% | [6] -4.1%

CS(=O)(=O)NC(=O)CBr
inactive: [1] -26.1% | [2] -23.6% | [3] -12.8% | [4] 14.6% | [5] -29.4% | [6] -21.1%

N#Cc1ccccn1
inactive: [1] 13.1% | [2] -30.7% | [3] 12.7% | [4] -6.95% | [5] 3.5% | [6] 5.9%

CCC(Br)C(=O)OCCCl (centres undefined)
inactive: [1] 12% | [2] 13.7% | [3] 7.7% | [4] -4.75% | [5] 15.5% | [6] 3.6%

CCCC[S][Sn]([CH2]CCC)([CH2]CCC)[S]CCCC
active: [1] 95.8% | [2] 92.3% | [3] 94.7% | [4] 89.2% | [5] 93.2% | [6] 95.5%

CN1CCC(O)(c2ccccc2)C(O)C1 (centres undefined)
inactive: [1] 11.2% | [2] 29.1% | [3] 23.5% | [4] 32.3% | [5] -4% | [6] 39.2%

NC(N)=N/N=C/c1ccc(Cl)c(Cl)c1
inactive: [1] 8.45% | [2] -3.15% | [3] -8.2% | [4] -9.25% | [5] -3.6% | [6] 21.4%

CCOC(=O)/C(=C\c1ccc(Cl)cc1)[Se]c1ccccc1
inactive: [1] 56.9% | [2] 5.7% | [3] 28.9% | [4] 20.6% | [5] 11.3% | [6] 43%

O=c1[nH]cc(N=Cc2ccccc2F)c(=O)[nH]1.[Cl][Pt][Cl]
inactive: [1] 20.6% | [2] 6.15% | [3] 24.7% | [4] 26.9% | [5] -0.2% | [6] 8.95%

O=[As](O)(O)c1ccc(N=Nc2ccc([As](=O)(O)O)cc2)cc1
inactive: [1] -0.35% | [2] 11.1% | [3] -15.9% | [4] 6.8% | [5] -22.5% | [6] -16.6%

O=[N+]([O-])c1ccc(/C=C/c2cc(Cl)ccc2S(=O)(=O)F)c(Cl)c1
inactive: [1] 2.6% | [2] -0.85% | [3] 6.8% | [4] 13.4% | [5] 12.9% | [6] -4.35%

Nc1ccc([As](=O)(O)O)cc1
inactive: [1] 27.8% | [2] 19.8% | [3] 14.9% | [4] 11.8% | [5] 7.9% | [6] 21.3%

O=C(NCCN1CCOCC1)c1cc(N(CCCl)CCCl)c([N+](=O)[O-])cc1[N+](=O)[O-]
inactive: [1] 15.8% | [2] 7.45% | [3] 16.6% | [4] 23.6% | [5] 33.1% | [6] 27.9%

O=[N+]([O-])c1cccc2ncccc12
inactive: [1] -2.95% | [2] -14.4% | [3] 18.4% | [4] -6.55% | [5] 17.7% | [6] 9.3%

CC(=O)Nc1nn[nH]n1
inactive: [1] 21.9% | [2] 14.4% | [3] 2.1% | [4] 6.95% | [5] 0.7% | [6] 17.5%

OC(c1ccccc1)C(c1ccccc1)N1CCOCC1 (centres undefined)
inactive: [1] -8.45% | [2] 4.1% | [3] -1.3% | [4] 1.65% | [5] 7.9% | [6] 9.75%

COc1cc(C2(C)CCCCC2)c(OC)cc1C1(C)CCCCC1
inactive: [1] -8.1% | [2] 1.25% | [3] 23.4% | [4] -69.2% | [5] 2.75% | [6] 9.15%

O=S1(=O)OCCO1
inactive: [1] -3.5% | [2] -9% | [3] -3.8% | [4] -27.4% | [5] -5.55% | [6] 7.9%

C/C=C/CC1(CC)C(=O)NC(=S)NC1=O
inactive: [1] 3.8% | [2] 7% | [3] 7.15% | [4] 9% | [5] 2.35% | [6] 13.6%

O=C(CCBr)Nc1ccc(Cl)cc1C(=O)c1ccccc1
inactive: [1] 6.65% | [2] 5.5% | [3] 10.2% | [4] -2% | [5] 54.8% | [6] -5.95%

OCCNC1CCCCC1
inactive: [1] 5.15% | [2] -1.65% | [3] -13.8% | [4] -1.8% | [5] 3.55% | [6] -16.1%

O=C1NCN(c2ccccc2)C12CCN(CCCS(=O)(=O)c1ccccc1)CC2
inactive: [1] -22.4% | [2] -13.6% | [3] -9.55% | [4] -22.6% | [5] 3.5% | [6] -18%

S=C(N=Nc1ccccc1)NNc1ccccc1.[Ni]
inactive: [1] 12.3% | [2] -15.3% | [3] 2% | [4] 6.25% | [5] 26.8% | [6] 0.5%

Brc1ccc(-c2csc3c4ccccc4cc[n+]23)cc1
inactive: [1] 14.6% | [2] -3.25% | [3] 12.2% | [4] -2.45% | [5] 21.8% | [6] -1.75%

Clc1ccc(C(c2ccccc2Cl)C(Cl)(Cl)Cl)cc1 (centres undefined)
inactive: [1] -24.6% | [2] -7.8% | [3] 1.8% | [4] -44.6% | [5] 47.5% | [6] 12.2%

CC(C)C(O)(C(=O)OCC1=CC[N+]2([O-])CCC(O)C12)C(C)O (centres undefined)
inactive: [1] -16.9% | [2] -29.7% | [3] -9.7% | [4] 4% | [5] -7.45% | [6] -7.3%
